From the supplement of paper PMC6555819

System: RXRa homodimer (NR concentration 180 nM)
Experiment: PBM binding z-score (relative to random genomic background probes); higher = stronger binding; sequences stand for … in GC…GCGATTGACAGCGTAGAATGAAGG
Procedure, shortened: (§1)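 Custom Agilent 4×180K protein-binding microarrays carried double-stranded probes, each with a 34-nt variable region. These regions held direct-repeat seeds, single-nucleotide variants, half-site ablations and random human genomic background sequences. Ligand-free nuclear receptor dimers were incubated on the arrays for 1 h, antibodies against each partner (one per run) detected binding, and scanned fluorescence was regression-normalized. Binding z-scores take the random background probes as reference.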

Sequence | PBM binding z-score
CCTACTGGGTCATCAGGTCATTGATATCAACGTT | 4.38
TAGACTAGGTCATGGGCCAGTATACCACGCGAAC | 2.96
TCTTGTAAATCAAGCAGGTTAAGAAAGCCTGAGT | 0.26
TCATATAGCTAATACAGGTGAAAGTCGGCATCTA | 0.758
GTAGACAGGTGAAACGCAGGTAACTCAGGGTGGC | 0.743
CAGCCTAGGTCAGGGCCAGTATCGGAGGAACGTT | 1.55
ATCTCTAGGTAAGACTCTGTTCAGTGAAGAACGC | 0.0121
TCGAGTAGGTTAGGTGCATTCAGAATGGCGTCGA | 0.1
TCATCTAGGTAAATGCTAGGTGAAAGTCCGATCT | 0.38
CCGAGTAGGTTATGCGGCATTCAGGCAACGGTGA | 0.274
TCTTGTAGATCAACAGGATGTTAAGAAAGATCGA | 0.385
TCGAGTAGGTCAGTCGGGGCATTCAGCCAACATA | 1.32
CCTACTGGGCCAAAAAGGTTATTGATGCCGATAA | 1.03
CGTCCAAGGTCACAGGTCAGTGAAGAGATGACGG | 7.67
TCATATAGGTAGAAGGTGAAAGTCGGTGTGGTAA | 1.18
ATCGAAAGGTCGAGGTAAGTATAGAGAAAGGGAA | 4.6
CGTCCAAGGTCAGCAGGTCAGTGAGAGCGACGTG | 5.29
TCATATAGGGAAAAGGTGAAAGTCGGTGTGGTAA | 1.93
ACTATTAGTTGACTTAGGGCAACCAATACGACGC | 0.621
ACTAGCAGGCCAAGCGTCACTCAAGATTAGTCCG | -0.281

Sequence | PBM binding z-score
AATACAGGGTCATCGTAGGCCTGAGTACGCACAG | 6.77
ACTATTAGTTGACTTATGGCAACCGATACGACGC | 0.823
TTACCAAGGTGAGCTGAGGTCGTTGGTCCAACTC | 1.34
CCTACTGGGCCATTCAGAGTTCATTGATCATATG | 1.28
TCTTGTAGATCAACAGGAGGTTAAGAAAGATCGA | 0.762
AGAATGAGGTTATACGTAGAGCAGGGAAGAAAGT | 2.1
ACTAGTTGGTCAGCTGAGTTCACACACAATTCGG | 1.64
CAGCCTAGGTCAGGCCCAGTATAGGAGGAACGTT | 1.14
CGTCCAAGGTCATAGGAGGTCAGTGCAGACAGAT | 6.32
GTACCAAGGTCAATAGGTCGTTGATGAGTAGGCG | 5.66
ATCTCTAGTTAAGACTCAGTTCAGTGAAGAACGC | 0.126
CCTAGCAGGCCAATCTGGGTAACTCAAGGCTTGA | -0.515
GCTAGTTGGTCAGTAAAAGGCCACACACCGGTCG | 0.227
CCTAGTTGGTCAGGAGGTCACACACCGGATATGA | 4.83
CCTCGGAGGACAACTGGAGGTCAGAGCTGCCAGA | 2.22
ATATGTAGGTTAGCTGGGATCATTCAGACTAGGC | 0.95
AGTCAAAGTGCAGGACGAGGTAACGTAAAGCACG | 0.45
GCAGACAGGTGAAACGCAGGTAGCTCAGGGTGGC | 0.367
AGCGAAAGGTCGACGAGGTGAGTATACACCGTTT | 4.4
TACCCTAGGTCAGATCGGGCCAGTATACGCTATA | 1.54

System: THRa:RXRa (NR concentration 90 nM, RXRa partner concentration 90 nM)
Experiment: as above
Procedure, shortened: as §1

Sequence | PBM binding z-score
CCTACTGGGTCATCAGGTCATTGATATCAACGTT | 3.97
TAGACTAGGTCATGGGCCAGTATACCACGCGAAC | 2.73
TCTTGTAAATCAAGCAGGTTAAGAAAGCCTGAGT | 0.147
TCATATAGCTAATACAGGTGAAAGTCGGCATCTA | 0.42
GTAGACAGGTGAAACGCAGGTAACTCAGGGTGGC | 1.43
CAGCCTAGGTCAGGGCCAGTATCGGAGGAACGTT | 1.96
ATCTCTAGGTAAGACTCTGTTCAGTGAAGAACGC | 0.57
TCGAGTAGGTTAGGTGCATTCAGAATGGCGTCGA | -0.142
TCATCTAGGTAAATGCTAGGTGAAAGTCCGATCT | 1.28
CCGAGTAGGTTATGCGGCATTCAGGCAACGGTGA | -0.034
TCTTGTAGATCAACAGGATGTTAAGAAAGATCGA | -0.148
TCGAGTAGGTCAGTCGGGGCATTCAGCCAACATA | 2.4
CCTACTGGGCCAAAAAGGTTATTGATGCCGATAA | 0.617
CGTCCAAGGTCACAGGTCAGTGAAGAGATGACGG | 4.36
TCATATAGGTAGAAGGTGAAAGTCGGTGTGGTAA | 0.699
ATCGAAAGGTCGAGGTAAGTATAGAGAAAGGGAA | 2.58
CGTCCAAGGTCAGCAGGTCAGTGAGAGCGACGTG | 4.01
TCATATAGGGAAAAGGTGAAAGTCGGTGTGGTAA | 1.27
ACTATTAGTTGACTTAGGGCAACCAATACGACGC | 1.66
ACTAGCAGGCCAAGCGTCACTCAAGATTAGTCCG | -0.489

Sequence | PBM binding z-score
AATACAGGGTCATCGTAGGCCTGAGTACGCACAG | 4.2
ACTATTAGTTGACTTATGGCAACCGATACGACGC | 0.347
TTACCAAGGTGAGCTGAGGTCGTTGGTCCAACTC | 4.45
CCTACTGGGCCATTCAGAGTTCATTGATCATATG | 1.12
TCTTGTAGATCAACAGGAGGTTAAGAAAGATCGA | 0.782
AGAATGAGGTTATACGTAGAGCAGGGAAGAAAGT | 2.19
ACTAGTTGGTCAGCTGAGTTCACACACAATTCGG | 3.33
CAGCCTAGGTCAGGCCCAGTATAGGAGGAACGTT | 1.66
CGTCCAAGGTCATAGGAGGTCAGTGCAGACAGAT | 5.34
GTACCAAGGTCAATAGGTCGTTGATGAGTAGGCG | 3.68
ATCTCTAGTTAAGACTCAGTTCAGTGAAGAACGC | 0.594
CCTAGCAGGCCAATCTGGGTAACTCAAGGCTTGA | 1.86
GCTAGTTGGTCAGTAAAAGGCCACACACCGGTCG | 0.0278
CCTAGTTGGTCAGGAGGTCACACACCGGATATGA | 3.61
CCTCGGAGGACAACTGGAGGTCAGAGCTGCCAGA | 2.7
ATATGTAGGTTAGCTGGGATCATTCAGACTAGGC | 1.95
AGTCAAAGTGCAGGACGAGGTAACGTAAAGCACG | 2.23
GCAGACAGGTGAAACGCAGGTAGCTCAGGGTGGC | 0.401
AGCGAAAGGTCGACGAGGTGAGTATACACCGTTT | 3.75
TACCCTAGGTCAGATCGGGCCAGTATACGCTATA | 4.19
